EWS-Fli inh: EWS/Fli transcriptional activity inhibition; A673 NR0B1-luciferase reporter, viability-normalised; inhibition, % at 12.6 µM; hit rate 0.67% among 350,000; AID 651661;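 active means mean inhibition of at least 50% after viability correction, with every replicate also passing that limit; inconclusive means mean reaches 50% but only one of two replicates passes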;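 further: firefly luciferase signal divided by Alamar Blue viability fluorescence both relative to DMSO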
MITF act: MITF TRPM1 promoter activation in melanoma cells | SK-MEL-5 TRPM1-promoter luciferase, 24 h; % of positive control, neutral wells = 0 | activation, % at 12.5 µM | hit rate 0.75% among 300,000;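 active means mean activation of at least 80% with every replicate also reaching 80%; inconclusive means mean reaches 80% but some replicate falls short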
Wnt bcat act: activates Wnt/beta-catenin signaling in a reporter cell assay. activator, plate reader. activation, % at 9.35 µM. hit rate 1.2% among 300,000; in the data active means activation above about 30%, passing the limit was not always enough; inconclusive means no clear call, values can overlap the other calls
PAX8 reporter: inhibitors of PAX8 transcriptional activity in RMG-I cells | RMG-I TPO-luciferase reporter, SteadyGlo, 24 h | inhibition, % at 12.6 µM | hit rate 1.2% among 360,000;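 active means mean replicate inhibition at least 60% with every replicate also reaching 60%; inconclusive means only one of the two criteria is met; inactive means mean below 60% and not all replicates reaching 60%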;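 further: luciferase light reporting Pax8 driven TPO promoter activity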
TRPM1 prom inh: MITF TRPM1 promoter inhibition in SK-MEL-5 cells | inhibition, % at 12.5 µM | hit rate 0.83% among 330,000 | SK-MEL-5 TRPM1 promoter luciferase, 24 h;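 active means mean inhibition across replicates of 60% or more, whatever share of single replicates reaches that level; inconclusive means some that reach 60%, reason not given; inactive means mean inhibition across replicates below 60%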
esBAF inh: blocks esBAF chromatin remodeling in mouse ES cells; Bmi1-luciferase knock-in reporter, 24 h; 100% = twice the neutral-well signal; reporter increase, % at 12.5 µM; hit rate 2% among 350,000; AID 602393; in the data active means activation above about 40%; inconclusive means no clear call, values can overlap the other calls;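 further: a rise in the Bmi1 reporter signal indicates esBAF inhibition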
Each line names hits and unclear results; the compound was inactive in the other large screens. This is a sample that favours compounds with a hit; in the whole collection about 4% have one here.

C[C@@H]1CCCCO[C@H](CN(C)Cc2ccncc2)[C@H](C)CN([C@@H](C)CO)C(=O)c2cc(NC(=O)Nc3ccc(C(F)(F)F)cc3)ccc2O1	PAX8 reporter 92 (no result: MITF act, Wnt bcat act, TRPM1 prom inh)
COc1ccccc1NC(=O)N(C)C[C@@H]1Oc2ncc(C#CCN(C)C)cc2C(=O)N([C@H](C)CO)C[C@@H]1C	none (no result: MITF act, Wnt bcat act, PAX8 reporter, TRPM1 prom inh)
C[C@H]1CN([C@@H](C)CO)C(=O)c2cc(C#CCN(C)C)cnc2O[C@H]1CN(C)C(=O)c1ccc2c(c1)OCO2	none (no result: MITF act, Wnt bcat act, PAX8 reporter, TRPM1 prom inh)
Cc1noc(C)c1NC(=O)N(C)C[C@@H]1Oc2cc(C#CCC3CCCC3)ccc2S(=O)(=O)N([C@H](C)CO)C[C@@H]1C	none (no result: MITF act, Wnt bcat act, TRPM1 prom inh)
CCOC(=O)c1sc(N(Cc2ccccc2)C(=O)CCl)nc1C	EWS-Fli inh 57 (no result: esBAF inh)
COCCOC(=O)N1C(=O)[C@@]2(c3cc(C#Cc4ccc(OC)cc4)ccc31)[C@H](c1ccc(OCCO)cc1)N1[C@H](c3ccccc3)[C@H](c3ccccc3)OC(=O)[C@H]1[C@@H]2C(=O)N1CCN(c2ncccn2)CC1	none (no result: MITF act, Wnt bcat act, TRPM1 prom inh, esBAF inh)
C[C@H]1CN([C@@H](C)CO)C(=O)c2cc(NC(=O)CCCN(C)C)ccc2O[C@@H]1CN(C)Cc1ccncc1	none (no result: MITF act, Wnt bcat act, TRPM1 prom inh)
CC(=O)N1Cc2cc(C(=O)NCc3cc(F)cc(F)c3)nc(-c3cccc(C4=CCCC4)c3)c2[C@H]1CCO	none (no result: MITF act, Wnt bcat act, PAX8 reporter, TRPM1 prom inh, esBAF inh)
COc1ccc(S(=O)(=O)N(C)C[C@H]2Oc3ccc(NS(=O)(=O)c4ccc(C)cc4)cc3C(=O)N([C@@H](C)CO)C[C@H]2C)cc1	none (no result: MITF act, Wnt bcat act, TRPM1 prom inh, esBAF inh)
C[C@@H]1CN([C@H](C)CO)C(=O)c2cc(NC(=O)Nc3ccc(C(F)(F)F)cc3)ccc2O[C@@H](C)CCCCO[C@@H]1CN(C)Cc1ccncc1	PAX8 reporter 93 (no result: MITF act, Wnt bcat act, TRPM1 prom inh)
CC1(C)Cc2c(sc3nc(-c4ccccc4)n(N)c(=O)c23)CO1	esBAF inh 43 (no result: EWS-Fli inh, Wnt bcat act, PAX8 reporter)
C[C@H]1CCCCO[C@H](CN(C)CC2CCCCC2)[C@@H](C)CN([C@@H](C)CO)C(=O)c2cc(NC(=O)Nc3cccc4ccccc34)ccc2O1	EWS-Fli inh 89 (no result: MITF act, Wnt bcat act, TRPM1 prom inh)
COc1ccc(-c2oc3ccccc3c2C(=O)OCc2ccc(O)cc2)cc1	esBAF inh 45
CCCCCCc1ccc(-c2ccc(C#N)cc2)cc1	none (no result: MITF act, PAX8 reporter, TRPM1 prom inh, esBAF inh)
CN(C)C(=O)[C@H]1[C@H](CO)[C@H]2Cn3c(ccc(-c4ccccc4F)c3=O)[C@@H]1N2C	none (no result: MITF act, Wnt bcat act, TRPM1 prom inh)
c1ccc(-c2nnc(-c3ccccn3)nn2)nc1	Wnt bcat act 36 (no result: esBAF inh)
O=C(CN1CCOCC1)NCC[C@H]1CC[C@@H](NC(=O)Nc2ccccc2)[C@@H](CO)O1	none (no result: MITF act, Wnt bcat act, TRPM1 prom inh)
CCN(CC(=O)Nc1ccc2c(c1)OCCO2)C(=O)/C=C/c1cccc(Br)c1	esBAF inh 63
C[C@@H]1CN([C@H](C)CO)C(=O)c2cc(-c3cccc(F)c3)cnc2O[C@H]1CN(C)S(=O)(=O)c1cccc(F)c1	none (no result: MITF act, Wnt bcat act, PAX8 reporter, TRPM1 prom inh, esBAF inh)
C=CCOc1ccc(/C=C2\SC(=S)N(N3CCOCC3)C2=O)cc1	Wnt bcat act 42.4 (no result: MITF act, esBAF inh)
NCCCCCNC(=O)[C@@H]1C[C@@H]2C(=O)N[C@@H](Cc3ccccc3)C(=O)N2[C@@H]1c1ccc(O)cc1	none (no result: MITF act, Wnt bcat act, TRPM1 prom inh, esBAF inh)
C[C@H](CO)N1C[C@H](C)[C@H](CN(C)Cc2ccccc2)Oc2ccc(NC(=O)Cc3cn(C)c4ccccc34)cc2CC1=O	none (no result: MITF act, Wnt bcat act, TRPM1 prom inh)
O=c1cc(-c2ccccc2)oc2ccc(Cl)cc12	Wnt bcat act 47 (no result: MITF act, esBAF inh)
COCCNC(=O)C1CC(c2ccc([N+](=O)[O-])cc2)=NO1 (stereo unspecified)	none
O=C(NCC1CCCO1)c1cc2ccccc2cc1O (stereo unspecified)	esBAF inh 56.9
COc1ccccc1-c1cnc2c(c1)C(=O)N([C@@H](C)CO)C[C@H](C)[C@@H](CN(C)Cc1cncnc1)O2	none (no result: MITF act, Wnt bcat act, PAX8 reporter, TRPM1 prom inh)
C[C@H](CO)N1C[C@H](C)[C@@H](CN(C)Cc2ccc(-c3ccccc3)cc2)Oc2ccc(NC(=O)Nc3ccc(C(F)(F)F)cc3)cc2CC1=O	PAX8 reporter 68 (no result: MITF act, Wnt bcat act, TRPM1 prom inh)
C#CCN(C[C@@H]1[C@@H](OC(=O)Nc2cccs2)[C@@H](OC(=O)Nc2cccs2)C[C@H](C(=O)OC)[C@@H]1C(=O)OC)S(=O)(=O)c1ccc(C)cc1	none (no result: MITF act, TRPM1 prom inh, esBAF inh)
CC1(C)CC(=O)C2=C(C1)OC1=C(C(=O)CC(C)(C)C1)C2c1ccc(O)cc1O	TRPM1 prom inh 101 (no result: EWS-Fli inh, Wnt bcat act, PAX8 reporter, esBAF inh)
CCCCn1c(SCC2CCCCO2)nc2cc(S(N)(=O)=O)ccc21 (stereo unspecified)	Wnt bcat act 40 (no result: EWS-Fli inh, esBAF inh)
C[C@H](CO)N1C[C@H](C)[C@@H](CN(C)S(=O)(=O)c2ccc(Cl)cc2)Oc2ccc(NS(=O)(=O)c3ccc(F)cc3)cc2CC1=O	none (no result: MITF act, Wnt bcat act, TRPM1 prom inh)
O=C(C[C@@H]1CC[C@H]2[C@@H](COC[C@H](O)CN2C(=O)c2ccccc2F)O1)N1CCN(c2ccccc2)CC1	none (no result: MITF act, Wnt bcat act, TRPM1 prom inh)
Cc1ccc(OCC(=O)Nc2ccccc2[N+](=O)[O-])c(Br)c1	Wnt bcat act 64 (no result: esBAF inh)
O=C(C[C@H]1CC[C@@H]2[C@H](COC[C@@H](O)CN2C(=O)c2ccc(F)cc2)O1)Nc1ccc(-c2ccccc2)cc1	none (no result: MITF act, Wnt bcat act, TRPM1 prom inh)
CCOC(=O)Cn1cnc2c(sc3nc(C)cc(C)c32)c1=O	Wnt bcat act 37.6 (no result: MITF act)
Cc1ccc(NC(=O)COc2ccc3c(c2)OCO3)c(Cl)c1	MITF act 98.4, Wnt bcat act 40.7, esBAF inh 47.8
O=C(Cc1cccs1)Nc1nc2ccccc2s1	esBAF inh 49.3 (no result: EWS-Fli inh, Wnt bcat act, PAX8 reporter)
Cc1[nH]n(C(N)=S)c(=O)c1N=Nc1ccc(S(=O)(=O)N2CCCC2)cc1	esBAF inh 53 (no result: EWS-Fli inh, MITF act)
C=CCC[C@H](Cc1ccc(F)cc1)C(=O)OC[C@H](Cc1c[nH]c2ccccc12)NC(=O)[C@@H](CC=C)CC(=O)N(CCO)Cc1ccccc1	none
COc1ccc(S(=O)(=O)Nc2ccc3c(c2)C(=O)N([C@H](C)CO)C[C@H](C)[C@H](CN(C)Cc2ccc(C(F)(F)F)cc2)OCCCC[C@H](C)O3)cc1	PAX8 reporter 108.0 (no result: MITF act, Wnt bcat act, TRPM1 prom inh)
CCNC(=O)[C@H]1[C@H](CO)[C@H]2Cn3c(ccc(/C=C/c4ccccc4)c3=O)[C@H]2N1C(C)=O	none (no result: MITF act, Wnt bcat act, TRPM1 prom inh)
O=C(N/N=C/c1cccc(Cl)c1Cl)Nc1ccccc1	esBAF inh 50 (no result: PAX8 reporter)
COc1ccc(C2=NN(C(=O)c3ccccc3)C(c3cccc([N+](=O)[O-])c3)C2)cc1 (stereo unspecified)	none (no result: esBAF inh)
C[C@H](CO)N1C[C@H](C)[C@@H](CN(C)S(C)(=O)=O)Oc2ccc(NS(C)(=O)=O)cc2C1=O	none (no result: MITF act, Wnt bcat act, PAX8 reporter, TRPM1 prom inh)
COC(=O)c1ccccc1NC(=S)N(Cc1ccc2c(c1)OCO2)Cc1cc2ccc(OC)cc2[nH]c1=O	EWS-Fli inh 88
COc1ccccc1-c1ccc(SCc2ccccc2F)nn1	none (no result: esBAF inh)
CC(C)NC(=O)Nc1cccc2c1O[C@@H](CN(C)Cc1ccc(C(F)(F)F)cc1)[C@H](C)CN([C@@H](C)CO)C2=O	none (no result: MITF act, Wnt bcat act, PAX8 reporter, TRPM1 prom inh, esBAF inh)
Cc1ccc(C(=O)NCCN2CCOCC2)cc1	none (no result: PAX8 reporter)
COc1cccc(N2CCN(c3ncnc4c3[nH]c3ccc(F)cc34)CC2C)c1 (stereo unspecified)	TRPM1 prom inh 80 (no result: EWS-Fli inh, Wnt bcat act, PAX8 reporter)
COc1ccc(CN(C)C[C@@H]2OCCCC[C@H](C)Oc3ccc(NC(=O)Nc4cccc5ccccc45)cc3C(=O)N([C@@H](C)CO)C[C@@H]2C)cc1	EWS-Fli inh 65 (no result: MITF act, Wnt bcat act, TRPM1 prom inh)
COc1ccc(S(=O)(=O)Nc2ccc3c(c2)C(=O)N([C@H](C)CO)C[C@H](C)[C@@H](CN(C)Cc2ccc(Cl)c(Cl)c2)OCCCC[C@@H](C)O3)cc1	PAX8 reporter 93.9 (no result: MITF act, Wnt bcat act, TRPM1 prom inh, esBAF inh)
O=C1CN(S(=O)(=O)Cc2ccccc2)C[C@H]2[C@H](c3ccc(C#Cc4ccc(F)cc4)cc3)[C@H](CO)N12	PAX8 reporter 99 (no result: MITF act, Wnt bcat act, TRPM1 prom inh, esBAF inh)
Cc1noc(C)c1NC(=O)N(C)C[C@H]1Oc2cc(C#CCC3CCCC3)ccc2S(=O)(=O)N([C@@H](C)CO)C[C@@H]1C	PAX8 reporter 66 (no result: MITF act, Wnt bcat act, TRPM1 prom inh)
C[C@@H]1CN([C@@H](C)CO)C(=O)Cc2cc(NC(=O)C3CC3)ccc2O[C@@H]1CN(C)Cc1ccc(Oc2ccccc2)cc1	none (no result: MITF act, Wnt bcat act, PAX8 reporter, TRPM1 prom inh)
Cc1nnc(Sc2cc(NCCCO)c([N+](=O)[O-])c3nonc23)s1	PAX8 reporter 75, TRPM1 prom inh 75 (no result: esBAF inh)
COc1cc2nc(C3CCC3)nc(N3CCN(c4ccccn4)CC3)c2cc1OC	none (no result: EWS-Fli inh, Wnt bcat act, PAX8 reporter, esBAF inh)

Assay outcomes (PubChem)
